25 sequences from the supplement of paper PMC10681739 can be followed below.

Test [1] concerns the target T1, ETS1 (UniProt P14921).
T1 sequence: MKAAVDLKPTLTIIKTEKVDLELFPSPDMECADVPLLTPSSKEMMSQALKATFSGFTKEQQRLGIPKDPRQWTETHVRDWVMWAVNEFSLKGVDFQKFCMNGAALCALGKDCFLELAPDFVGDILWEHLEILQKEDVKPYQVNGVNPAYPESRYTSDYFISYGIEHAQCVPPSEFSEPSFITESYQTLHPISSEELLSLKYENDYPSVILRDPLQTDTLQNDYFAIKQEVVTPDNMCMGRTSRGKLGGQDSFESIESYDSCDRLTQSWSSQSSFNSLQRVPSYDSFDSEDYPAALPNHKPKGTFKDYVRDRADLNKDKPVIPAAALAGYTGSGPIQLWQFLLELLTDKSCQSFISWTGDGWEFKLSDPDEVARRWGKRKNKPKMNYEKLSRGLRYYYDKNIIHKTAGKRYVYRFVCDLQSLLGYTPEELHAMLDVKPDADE
Nature of the test: ETS1 binding intensity (PBM fluorescence), ETS1 alone (arbitrary fluorescence units); higher = stronger binding. The following applies: ETS1 concentration 1 nM; RUNX1 concentration 0 nM.

The target of test [2] is RUNX1 (UniProt Q01196). The test can be described thus: RUNX1 binding intensity (PBM fluorescence), RUNX1 alone (arbitrary fluorescence units); higher = stronger binding. The note with it: RUNX1 concentration 2 nM; ETS1 concentration 0 nM. Here is the method: (§1)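 Cooperative gcPBM on 36-bp genomic probes with neighbouring ETS1 and RUNX1 sites. Recombinant human RUNX1 (2 nM) was incubated alone or with ETS1 (25 nM) and detected with anti-RUNX1 antibody plus Alexa488 secondary. Values are medians over 4 replicate spots; the RUNX1+ETS1 data were normalised to the RUNX1-only data. The probes sit in constant array flanks that are not printed.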

Test [3] has as its target T1, ETS1. Nature of the test: ETS1 binding intensity (PBM fluorescence) in presence of RUNX1, normalised to ETS1-only experiment (arbitrary fluorescence units); higher = stronger binding. The note with it: ETS1 concentration 1 nM; RUNX1 concentration 25 nM.
The target of test [4] is RUNX1 (UniProt Q01196). Nature of the test: RUNX1 binding intensity (PBM fluorescence) in presence of ETS1, normalised to RUNX1-only experiment (arbitrary fluorescence units); higher = stronger binding. The note with it: RUNX1 concentration 2 nM; ETS1 concentration 25 nM. Here is the method:
as §1
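For RUNX1 binding intensity (PBM fluorescence) in presence of ETS1, normalised to RUNX1-only experiment in this document: Full-length recombinant human ETS1 or RUNX1 bound to double-stranded 36-bp genomic probes on microarrays, detected by protein-specific primary antibody and Alexa488 secondary, spot fluorescence as median of four replicate spots.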
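For RUNX1 binding intensity (PBM fluorescence), RUNX1 alone in this document: Full-length recombinant human RUNX1 bound to double-stranded 36-bp genomic probes on a high-density microarray, scored as Alexa488 fluorescence per spot via anti-RUNX1 antibody, median of four replicate spots.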

Sequence of RUNX1 (Q01196 whole entry): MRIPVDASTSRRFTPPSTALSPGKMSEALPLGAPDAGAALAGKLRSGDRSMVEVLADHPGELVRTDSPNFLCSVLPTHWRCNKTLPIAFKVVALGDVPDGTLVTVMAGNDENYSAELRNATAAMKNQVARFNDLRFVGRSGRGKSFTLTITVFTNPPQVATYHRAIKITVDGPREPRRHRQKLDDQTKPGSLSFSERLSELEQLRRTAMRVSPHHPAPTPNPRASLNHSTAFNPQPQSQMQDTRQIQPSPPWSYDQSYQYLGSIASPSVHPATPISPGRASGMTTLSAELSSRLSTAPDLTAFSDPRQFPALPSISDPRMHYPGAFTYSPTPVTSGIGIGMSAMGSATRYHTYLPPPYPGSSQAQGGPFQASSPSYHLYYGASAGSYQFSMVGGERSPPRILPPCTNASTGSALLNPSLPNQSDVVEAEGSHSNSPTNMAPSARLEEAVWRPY

In the case of GACCACTTCCTTTCTGTGTTTTGTGGTTTCACAACT, the ETS1 binding intensity was determined as 555 in test [1] and 1650 in test [3]. Moreover, the RUNX1 binding intensity in test [2] came to 2430; in test [4], 9060.
On to GGATTAGAACTGCTTCCTCCTGTGGTTTACCAGAAA, for which the figures for the ETS1 binding intensity in test [1] and in test [3] were 417 and 595, respectively. The RUNX1 binding intensity in test [2] was 923; in test [4], 1840.
For GATTTGTCACAGGAAGTACCCACAGGCCAAGAAGTG the same measures were 5230, 5790, 817 and 1260.
In the case of GAGGGTTGCTGGGGGGAAGTGTGGTAAATCTTTTCC, the ETS1 binding intensity in test [1] is 458; in test [3], 475. The values for the RUNX1 binding intensity in test [2] and in test [4] were 938 and 930, respectively.
For TGAAGCCATGGTTTCCTGTCTGCGGCTCAGATCAAG the same measures were 1020, 1600, 717 and 1490.
On to GACAAAGAGGAAGTCCCCAAAAACCACAATAACAGT, for which the values for the ETS1 binding intensity in test [1] and in test [3] were 910 and 4080, respectively. The values for the RUNX1 binding intensity in test [2] and in test [4] were 1570 and 3900, respectively.
For ACTGAACAAACCGGATGTGGTTCCCACCTGCAATCT the same measures were 25000, 29500, 850 and 11400.
As to CAAATGAATAAAGGATGTGGTAAATTATTTTCTTCT, the ETS1 binding intensity was 935 in test [1] and 5660 in test [3]. Also, the values for the RUNX1 binding intensity in test [2] and in test [4] were 814 and 1780, respectively.
For GTTGAGTAGTGACAGGAAGTGACCGCAAGGGGGCGC the same measures were 10700, 44800, 1860 and 3540.
For GAAAACACAGGAAGCCGTCCGCGCAACCGCGTTGCA the same measures were 1520, 2160, 840 and 1150.
For ACCCCAAGCCCAGGATGTGGTTTGGCCACTATTGAG the same measures were 727, 4450, 859 and 2030.
Turning to CCATTTCCGCGCACGTCTGCAGATGCGGTAGTCGAT, the ETS1 binding intensity in test [1] stood at 413; in test [3], 463. For the same sequence, the RUNX1 binding intensity in test [2] was determined as 853; in test [4] it was 1830.
For TCCTGGCAGAGACCGGAAGTGCGGTCCGCGGAGCGT the same measures were 28200, 43300, 739 and 1800.
For GTGTGCGTGAGAAGAGGAAGTGGTTAGGAAGACACA the same measures were 4030, 12200, 801 and 1900.
CCTTTCCGCGAGACCTTCCGCGGTTATCCAGCGAGT: the figures for the ETS1 binding intensity in test [1] and in test [3] were 372 and 481, respectively. The RUNX1 binding intensity in test [2] came out at 1160; in test [4] it was 1510.
For CTGTTTCCGAGTAAAGTAGGGTGTGTGGGTCACATG the same measures were 456, 395, 872 and 929.
For TTAAACACGGAAGTGCATCGGTTGTTGTGGTTATTC, the ETS1 binding intensity in test [1] amounted to 1260; in test [3], 4360. The RUNX1 binding intensity in test [2] stood at 845; in test [4], 1150.
For GGCGGGACTTCCGGCGTCTCCCCTCGGCGGTTGCTT the same measures were 2330, 2700, 751 and 1980.
For GCAGAGAGATTGGCCGGATGCGGTGGCTCACGCCTT the same measures were 4850, 8930, 683 and 1140.
For TACAATTCGCACCGGAACTTGCGGCCCGGCTTCATT, the ETS1 binding intensity in test [1] amounted to 3630; in test [3], 4640. The RUNX1 binding intensity in test [2] amounted to 729; in test [4], 963.
For TTCTATCCTGCCTTGCATGTCTTTAACCACACTGAG the same measures were 396, 489, 1800 and 1720.
For TGACTTCCTCCTCTTCACTAACAGAAACCTCAATTT the same measures were 440, 526, 1400 and 2570.
For CCTGTCCGGAAGTCCTGAGAGGGAATCGCCCGCAAA the same measures were 2300, 5360, 963 and 1690.
Take GCACCGTCTACCCGGAAGTTGTGGGCTGGGAGGGAT: the ETS1 binding intensity came to 5610 in test [1] and 9990 in test [3]. The figures for the RUNX1 binding intensity in test [2] and in test [4] were 813 and 1430, respectively.
Turning to AGCTTGCTTCCTGTCCCCAAAACCCACAGCACACGG, the figures for the ETS1 binding intensity in test [1] and in test [3] were 688 and 1120, respectively. Besides, the RUNX1 binding intensity in test [2] stood at 893; in test [4], 2590.
